According to PubChem BioAssay AID1159580 (chemical genetic matrix, 2015):
Where “and” joins values, the source holds several entries; their conditions need not be identical. Equal entries are not always repeated. About 2,000 (36%) of roughly 5,500 compounds were called active. Another 18% or so got no clear call; they are omitted. Rule as the data show it: active = normalized growth mostly below about 0.91 (no sharp cut-off); inconclusive = no clear call, values can overlap the other calls; inactive = mostly above about 0.92. Some of the results follow.

Test: chemical genetic growth profiling, strain panel (AID 1159580);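 also: tested at 20 µM; growth read once vehicle control cultures reached saturation at 30 °C; 1 = growth at the plate median or of vehicle wells; lower values mean less growth of the strain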
Details: S. cerevisiae deletion strains, growth OD

Measured: normalized growth

CC(Cc1ccc(O)c(O)c1)(NN)C(=O)O (stereo not drawn)
inactive: locus YAL021C, strain ccr4, stronger effect = lower value 1 | locus YAL026C, strain drs2, stronger effect = lower value 1 | locus YAL030W, strain snc1, stronger effect = lower value 0.997 | locus YBL061C, strain skt5, stronger effect = lower value 1.01 | locus YBR009C, strain hhf1, stronger effect = lower value 0.982 | locus YBR021W, strain FUR4, stronger effect = lower value 1.01 | locus YBR023C, strain chs3, stronger effect = lower value 0.976 | locus YBR171W, strain sec66, stronger effect = lower value 1.01 | locus YBR229C, strain ROT2, stronger effect = lower value 1 | locus YBR231C, strain swc5, stronger effect = lower value 0.997 | locus YBR279W, strain paf1, stronger effect = lower value 0.988 | locus YCL011C, strain gbp2, stronger effect = lower value 1.02 | locus YCL016C, strain dcc1, stronger effect = lower value 1.01 | locus YCL029C, strain bik1, stronger effect = lower value 1.02 | locus YCL069W, strain vba3, stronger effect = lower value 1 | locus YCR088W, strain abp1, stronger effect = lower value 1 | locus YDL005C, strain med2, stronger effect = lower value 1 | locus YDL035C, strain GPR1, stronger effect = lower value 1 | locus YDL040C, strain nat1, stronger effect = lower value 1 | locus YDL074C, strain BRE1, stronger effect = lower value 0.972 | locus YDL101C, strain DUN1, stronger effect = lower value 1.02 | locus YDL134C, strain PPH21, stronger effect = lower value 1.04 | locus YDL185W, strain tfp1, stronger effect = lower value 0.989 | locus YDL192W, strain arf1, stronger effect = lower value 1.01 | locus YDR001C, strain nth1, stronger effect = lower value 0.994 | locus YDR069C, strain doa4, stronger effect = lower value 0.99 | locus YDR101C, strain arx1, stronger effect = lower value 1 | locus YDR137W, strain rgp1, stronger effect = lower value 1.04 | locus YDR159W, strain sac3, stronger effect = lower value 1 | locus YDR162C, strain NBP2, stronger effect = lower value 1.01 | locus YDR195W, strain ref2 0.972 | locus YDR297W, strain sur2, stronger effect = lower value 1 | locus YDR318W, strain mcm21, stronger effect = lower value 1.01 | locus YDR334W, strain swr1, stronger effect = lower value 0.999 | locus YDR335W, strain msn5, stronger effect = lower value 0.982 | locus YDR388W, stronger effect = lower value 1.01 | locus YDR392W, strain spt3, stronger effect = lower value 0.985 | locus YDR502C, strain sam2, stronger effect = lower value 1.01 | locus YEL003W, strain gim4, stronger effect = lower value 0.991 | locus YEL037C, strain rad23, stronger effect = lower value 1.02 | locus YEL061C, strain CIN8 (second series), stronger effect = lower value 0.999 | locus YEL061C, strain CIN8, stronger effect = lower value 1.01 | locus YER015W, strain faa2, stronger effect = lower value 0.984 | locus YER016W, strain bim1, stronger effect = lower value 1.01 | locus YER110C, stronger effect = lower value 1.02 | locus YER111C, strain swi4, stronger effect = lower value 1.01 | locus YER155C, strain BEM2 (second series), stronger effect = lower value 1.01 | locus YER155C, strain BEM2, stronger effect = lower value 0.999 | locus YER167W, strain BCK2, stronger effect = lower value 1.01 | locus YFR010W, strain ubp6, stronger effect = lower value 0.986 | locus YGL078C, strain dbp3, stronger effect = lower value 0.979 | locus YGL086W, strain mad1, stronger effect = lower value 1.02 | locus YGL167C, strain pmr1, stronger effect = lower value 1 | locus YGL173C, strain kem1, stronger effect = lower value 1.03 | locus YGL227W, strain vid30, stronger effect = lower value 0.989 | locus YGL240W, strain doc1, stronger effect = lower value 1 | locus YGL248W, strain PDE1, stronger effect = lower value 0.991 | locus YGL253W, strain hxk2, stronger effect = lower value 0.997 | locus YGR078C, strain PAC10, stronger effect = lower value 0.966 | locus YGR135W, strain pre9, stronger effect = lower value 1.01 | locus YGR229C, strain SMI1, stronger effect = lower value 0.992 | locus YGR252W, strain gcn5, stronger effect = lower value 1.01 | locus YHR013C, strain ard1, stronger effect = lower value 1.04 | locus YHR027C, strain rpn1, stronger effect = lower value 0.995 | locus YHR030C, strain SLT2, stronger effect = lower value 0.997 and 0.958 | locus YHR079C, strain IRE1 (second series), stronger effect = lower value 1.02 | locus YHR079C, strain IRE1, stronger effect = lower value 0.961 | locus YHR094C, strain hxt1, stronger effect = lower value 1.01 | locus YHR129C, strain ARP1, stronger effect = lower value 1.01 | locus YHR142W, strain chs7, stronger effect = lower value 1.02 | locus YHR200W, strain rpn10, stronger effect = lower value 1.01 | locus YIL066C, strain RNR3, stronger effect = lower value 0.965 | locus YIL073C, strain SPO22, stronger effect = lower value 1.14 | locus YIL125W, strain kgd1, stronger effect = lower value 1 | locus YIR030C, strain dcg1, stronger effect = lower value 1.01 | locus YJL092W, strain hpr5, stronger effect = lower value 0.997 | locus YJL095W, strain BCK1 (second series), stronger effect = lower value 0.996 | locus YJL095W, strain BCK1, stronger effect = lower value 1 and 0.954 | locus YJL115W, strain asf1, stronger effect = lower value 0.983 | locus YJL129C, strain trk1, stronger effect = lower value 1.02 | locus YJL134W, strain LCB3, stronger effect = lower value 1 | locus YJL154C, strain vps35, stronger effect = lower value 1.01 | locus YJL164C, strain tpk1, stronger effect = lower value 1.01 | locus YJL166W, strain qcr8, stronger effect = lower value 1.02 | locus YJL168C, strain set2, stronger effect = lower value 1.01 | locus YJL187C, strain SWE1 (second series), stronger effect = lower value 1 | locus YJR043C, strain POL32, stronger effect = lower value 1.01 | locus YJR066W, strain TOR1, stronger effect = lower value 0.936
